Compound activity (PubChem BioAssay)
BAZ2B inh = blocks human BAZ2B; actives 4.4% (n = 360,000); Potency, µM (top dose mostly 114 µM), inactives show at the top dose activity change, negative = inhibition, usual class: inhibitors; AlphaScreen BAZ2B-H3K14Ac peptide displacement; Q9UIF8; further: on the % scale 0 is the no-effect control and ±100 the full control effect; nearly all actives have a fitted effect of over 60% in size
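BAZ2B 50 nM plus b-H3(5-23)K14Ac 50 nM, PBS pH 7.4/0.01% Tween-20, 30 min RT; compound added (max 110 uM), 30 min RT; streptavidin donor/Ni-chelate acceptor beads 10 ug/mL final, 20 min dark; AlphaScreen read.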
L3MBTL1 block = inhibitors of human L3MBTL1; Q9Y468; AlphaScreen L3MBTL1–H3K9me1 peptide binding; Potency, µM (highest dose often 57.1 µM), for inactives: top-dose activity, negative = inhibition, hits mostly inhibitors; actives 0.66% (n = 230,000); further: on the % scale 0 is the no-effect control and ±100 the full control effect; nearly all actives have a fitted effect of over 60% in size
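L3MBTL1 50 nM + b-AHA-H3(1-15)K9me1 75 nM, 30 min RT; compound added, 30 min RT; streptavidin donor/Ni-chelate acceptor beads 10 ug/mL each final, 30 min RT dark; AlphaScreen read.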
JMJD2A Tudor = blocks the human JMJD2A Tudor domain. O75164. AlphaScreen JMJD2A-Tudor / H3K4me3 peptide binding. Potency, µM (titrated, usually from 114 µM), for the others: at the top dose activity change, negative = inhibition, usual class: inhibitors. actives 4.4% (n = 390,000). AID 504339; further: on the % scale 0 is the no-effect control and ±100 the full control effect; nearly all actives have a fitted effect of over 50% in size
Target sequence (O75164 whole entry, looked up, the tested form may be a part): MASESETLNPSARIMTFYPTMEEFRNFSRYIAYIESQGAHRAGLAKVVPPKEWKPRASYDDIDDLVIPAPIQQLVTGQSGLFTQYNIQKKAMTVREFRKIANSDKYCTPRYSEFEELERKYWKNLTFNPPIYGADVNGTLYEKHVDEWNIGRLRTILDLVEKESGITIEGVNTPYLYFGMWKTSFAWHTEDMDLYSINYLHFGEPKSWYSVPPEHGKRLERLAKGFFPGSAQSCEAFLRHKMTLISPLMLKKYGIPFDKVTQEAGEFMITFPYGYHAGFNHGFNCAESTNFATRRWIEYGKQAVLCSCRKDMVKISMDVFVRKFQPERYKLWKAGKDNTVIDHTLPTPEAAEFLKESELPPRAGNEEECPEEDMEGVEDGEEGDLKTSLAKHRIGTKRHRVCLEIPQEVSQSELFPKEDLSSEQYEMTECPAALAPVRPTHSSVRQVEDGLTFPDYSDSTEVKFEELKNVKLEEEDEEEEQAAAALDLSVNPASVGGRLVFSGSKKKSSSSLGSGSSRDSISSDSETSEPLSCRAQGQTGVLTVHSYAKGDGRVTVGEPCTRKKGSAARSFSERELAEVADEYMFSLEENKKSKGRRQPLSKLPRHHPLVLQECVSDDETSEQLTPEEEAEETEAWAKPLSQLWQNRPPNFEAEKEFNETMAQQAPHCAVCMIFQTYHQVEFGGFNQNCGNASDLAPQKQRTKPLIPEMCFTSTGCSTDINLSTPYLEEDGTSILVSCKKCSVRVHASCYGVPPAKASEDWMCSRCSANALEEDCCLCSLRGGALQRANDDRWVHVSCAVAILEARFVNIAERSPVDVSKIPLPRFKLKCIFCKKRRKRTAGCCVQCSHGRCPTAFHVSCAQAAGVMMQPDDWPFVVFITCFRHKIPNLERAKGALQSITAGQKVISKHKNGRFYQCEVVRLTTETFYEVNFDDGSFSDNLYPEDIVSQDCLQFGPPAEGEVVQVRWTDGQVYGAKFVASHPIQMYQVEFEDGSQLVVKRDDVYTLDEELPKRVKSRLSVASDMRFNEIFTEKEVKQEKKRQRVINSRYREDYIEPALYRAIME
HP1b binding inh = HP1-beta chromodomain-methylated histone interaction inhibition; AlphaScreen HP1-beta / biotin-H3K9me3 peptide binding; P83916; Potency, µM (series often up to 114 µM), for inactives: at the top dose activity change, negative = inhibition, actives largely listed as inhibitors; actives 0.56% (n = 390,000); further: nearly all actives have a fitted effect of over 70% in size
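HP1-beta protein (50 nM final) preincubated 30 min at room temperature with biotinylated H3(1-18)K9me3 peptide (50 nM) in PBS pH 7.4, 0.01% Tween-20, then compound added for 30 min. AlphaScreen streptavidin donor/nickel chelate acceptor beads (10 ug/mL final), 30 min dark, luminescence read.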
G9a block = blocks human histone lysine methyltransferase G9a; G9a H3K9 monomethylation, AlphaScreen, 2 h; Potency, µM (doses to about 102 µM), without a hit: at the top dose activity, negative = inhibition, hits mostly inhibitors; actives 8.8% (n = 350,000); further: on the % scale 0 is the no-effect control and ±100 the full control effect; nearly all actives have a fitted effect of over 75% in size
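Readings reflect AlphaScreen signal from monomethyl-H3K9 antibody detection. HMT at 20 nM; substrate b-H3K9 500 nM; cofactor SAM 20 uM; 2 h RT reaction; compounds tested as titrations in qHTS with 15 min preincubation.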
Starred values were filed as active, the others as inactive; ? = inconclusive; / = no result given; ! = not confirmed by another sample; [ ] = remark or other dose. The list is not random: actives were taken first. Their share in the collection is about 11%. The call rests on the fitted dose curve; in most records, active means well fitted inhibition curve with a large enough effect; inconclusive means small, poorly fitted or top-dose-only effect; inactive means no such curve, though single readings can be large or run the other way. Potency means the concentration at half of the fitted maximal effect.

SMILES	BAZ2B inh	L3MBTL1 block	JMJD2A Tudor	HP1b binding inh	G9a block
O=c1[nH]c(=S)n(C2CC2)c(O)c1C=NCc1cccnc1	-4%	-5%	28µM*	29%	?
Cc1ccccc1-n1c(O)c(/C=N/Nc2nc3c(c(=O)n(C)c(=O)n3C)n2C)c(=O)[nH]c1=S	?	-11%	?	3%	?
COc1ccccc1CC(=O)Nc1ccc2c(c1)OC1(CCCC1)O2	/	-9%	?	?	/
COc1ccc(NC(c2ccccc2)P(=O)(Oc2ccccc2)Oc2ccccc2)cc1 (stereo unspecified)	25µM*	-24%	?	2%	25µM*
N#C/C(=C\c1ccc(O)c(O)c1)C(=O)NCCCNC(=O)/C(C#N)=C/c1ccc(O)c(O)c1	/	/	/	/	1.7µM*
COc1ccc(CN2C(=O)CC(=O)NC2=O)cc1	0%	-10%	-5%	28%	-15%
O=C(O)[C@@H]1CCN1	/	/	/	/	-2%[59 µM]
CCCCCCCn1c(=O)c(C(=O)Nc2cnccn2)c(O)c2ccccc21	5%	11%	8%	70%	0%
C#C[C@@]1(O)CC[C@@H]2[C@@H]3CCC4=CC(=O)CC[C@@]4(C)[C@H]3CC[C@]21C	/	/	/	/	15%[21.5 µM]
Cn1ccnc1	/	/	/	/	11%[12.7 µM]
O=C(NC1CC1)c1cc(-c2ccco2)nc2ccccc12	10µM*	/	8.9µM*	18µM*	10µM*
CN1CCN(/N=C/c2c(O)n(Cc3ccc(F)cc3)c(=O)[nH]c2=O)CC1	-21%	-2%	-10%	24%	56µM*
CC(N=Cc1c(O)[nH]c(=O)[nH]c1=O)c1ccccc1 (stereo unspecified)	-1%	-2%	-18%	9%	5.6µM*
C[C@H](NC(=O)[C@@H](N)Cc1ccc(O)cc1)C(=O)NCC(=O)N(C)[C@@H](Cc1ccccc1)C(=O)NCCO	/	/	/	/	35%[59 µM]
CN(C)C1C(=O)C(C(N)=O)=C(O)C2(O)C(=O)C3=C(O)c4c(O)cccc4C(C)(O)C3C(O)C12 (stereo unspecified)	2µM*	/	-12%	17%	/
CCOC(=O)c1ccc2c(c1)n(Cc1ccccc1)c(C)[n+]2CC	-4%	9%	-8%	48%	16%
Cn1c(O)c(/C=N/NC(=O)c2ccncc2)c(=O)n(C)c1=S	?	/	?	40%	28%[12.7 µM]
Cc1ccc(CN2CCN(Cc3ccccc3)CC2)cc1	?	-1%	-18%	11%	/
CN(C)CCN(C(=O)c1cc(Cl)sc1Cl)c1nc2ccc(F)cc2s1	?	-2%	?	-14%	11µM*
Cc1[nH]c2c(C(F)(F)F)cccc2c1CCN	?	-9%[11.4 µM]	-27%	-7%	-24%[59 µM]
CN1CCN(/N=C/c2c(O)n(C)c(=O)n(C)c2=O)CC1	-12%	?	-8%[57.1 µM]	18%	28µM*
CCCCCCOc1ccc(C(=O)n2cnc(N)n2)cc1	9%	/	-4%	44%	?
COc1ccc(C(=O)NC(=S)N2C[C@H]3C[C@H](C2)c2cccc(=O)n2C3)cc1	-7%	6%	-22%	15%	25µM*
C[n+]1c2ccccc2nc2ccc(NCCO)cc21	13µM*	/	?	40µM*	1%[2.33 µM]
CN1CCC(O)(c2cccs2)C(C(=O)c2cccs2)C1 (stereo unspecified)	-18%	1%	-18%	6%	25µM*
SMILES	BAZ2B inh	L3MBTL1 block	JMJD2A Tudor	HP1b binding inh	G9a block
O=C(c1ccccc1)C(CN1CCCC1)c1ccccc1 (stereo unspecified)	10%	0%	-4%	37%	-10%[59 µM]
CC(=NCCCN1CCCCC1)c1c(O)n(Cc2ccccc2)c(=O)[nH]c1=O	-5%	/	-17%	35%	-5%[12.7 µM]
Oc1cc2c(cc1CN1CCN(c3ccccc3F)CC1)OCO2	?	/	40µM*	71µM*	8.9µM*
NC(=O)CNC(=O)[C@H](Cc1ccccc1)NC(=O)[C@H](CCCN=C(N)N)NC(=O)[C@@H](N)Cc1ccc(O)cc1	/	/	/	/	37%[59 µM]
CCCCn1c(O)c(C(C)=NCCN2CCCCC2)c(=O)[nH]c1=O	-2%	-8%	-20%	16%	28µM*
c1cnc(N2CC3(CCNCC3)C2)nc1	/	/	/	/	4%[12.7 µM]
COc1ccccc1N1CCN(Cc2c(F)cccc2Cl)CC1	?	/	3%	29%	?
CCCCN1CCC(O)(c2ccccc2)C(C(=O)c2ccccc2)C1 (stereo unspecified)	-19%	6%	?	40%	?
CCN(CC)CCN1C(=O)CN=C(c2ccccc2F)c2cc(Cl)ccc21	/	/	/	/	18%[59 µM]
Nc1ncnc2c1ncn2[C@@H]1O[C@H](COP(=O)(O)CP(=O)(O)OP(=O)(O)O)[C@@H](O)[C@H]1O	/	/	/	/	13µM*!
Cn1c(=O)c2c(nc(N/N=C/c3c(O)n(C4CCCCC4)c(=S)[nH]c3=O)n2C)n(C)c1=O	50µM*	-26%	79µM*	?	22µM*
Cn1c(O)c(C(=O)c2ccccc2F)c(=O)n(C)c1=O	-30%	/	-17%	28%	11µM*
Cc1cc(OC(C)C(=O)NCc2cccnc2)c2c3c(c(=O)oc2c1)CCC3 (stereo unspecified)	-8%	/	89µM*	95%	37%
CCN1C[C@]2(C)CC[C@H](OC)[C@@]34[C@@H]2[C@H](OC(C)=O)[C@]2(OCO[C@@]25C[C@@H](OC)[C@@H]2C[C@@]3(O)[C@H]5[C@@H]2OC)[C@H]14	/	/	/	/	20%[21.5 µM]
CC(C)CN1CCC2(CC1)CCN(C(=O)Oc1ccccc1)CC2	/	/	/	/	-7%[12.7 µM]
COc1ccc(OC)c([C@H](O)[C@H](C)N)c1	/	/	/	/	19%[21.5 µM]
C[N+]1(C)C2CCC1CC(OC(=O)c1c[nH]c3ccccc13)C2 (stereo unspecified)	-31%	9%	50µM*	27%	11µM*
Cc1cccc(C(=O)NC(Oc2ccccc2)C(Cl)(Cl)Cl)c1 (stereo unspecified)	10%	7%	40µM*	0%	4%[59 µM]
Cc1cccc(N2C(=O)NC(=O)C3(Cc4cc(C)ccc4N(C)C3)C2=O)c1 (stereo unspecified)	-21%	2%	-4%[11.4 µM]	63%	10µM*
Oc1ccc(Cl)cc1Sc1cc(Cl)ccc1O	/	/	?	0%[57 µM]	/
C=C(C)C(=O)Nc1cccc(C2=NOC3(C2)C[C@H](C(N)=O)N(C(=O)/C=C/C)C3)c1 (stereo partly specified)	7.1µM*	/	8.9µM*	8.9µM*	?
NCCCN1CCN(c2ccccc2)CC1	20%	-8%	?	-27%	/
Nc1nc2c(s1)CCCCCCCCCC2	-27%	-18%	?	?	45µM*
